MsrA inhibitor: inhibitors of bovine MsrA; purified bovine MsrA, absorbance read-out; inhibition, % at 15.5 µM; 0.75% of 360,000 active; AID 651718; in the data active = inhibition above about 4.5%;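 also: 0% = vehicle wells with enzyme and 100% = reference inhibitor wells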
p-CIP stab down: compounds decreasing mouse p/CIP protein stability; Q05BA5; F442A p/CIP-EGFP cells, EGFP fluorescence, 16 h; decrease of EGFP signal, % at 10 µM; 0.01% of 290,000 active;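 active = EGFP signal decrease of at least 30% at 10 µM or well 3 SD below plate mean, unless failing retest; inactive = the rest, including hits failing retest or dose response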
Target sequence (Q05BA5 1-1403): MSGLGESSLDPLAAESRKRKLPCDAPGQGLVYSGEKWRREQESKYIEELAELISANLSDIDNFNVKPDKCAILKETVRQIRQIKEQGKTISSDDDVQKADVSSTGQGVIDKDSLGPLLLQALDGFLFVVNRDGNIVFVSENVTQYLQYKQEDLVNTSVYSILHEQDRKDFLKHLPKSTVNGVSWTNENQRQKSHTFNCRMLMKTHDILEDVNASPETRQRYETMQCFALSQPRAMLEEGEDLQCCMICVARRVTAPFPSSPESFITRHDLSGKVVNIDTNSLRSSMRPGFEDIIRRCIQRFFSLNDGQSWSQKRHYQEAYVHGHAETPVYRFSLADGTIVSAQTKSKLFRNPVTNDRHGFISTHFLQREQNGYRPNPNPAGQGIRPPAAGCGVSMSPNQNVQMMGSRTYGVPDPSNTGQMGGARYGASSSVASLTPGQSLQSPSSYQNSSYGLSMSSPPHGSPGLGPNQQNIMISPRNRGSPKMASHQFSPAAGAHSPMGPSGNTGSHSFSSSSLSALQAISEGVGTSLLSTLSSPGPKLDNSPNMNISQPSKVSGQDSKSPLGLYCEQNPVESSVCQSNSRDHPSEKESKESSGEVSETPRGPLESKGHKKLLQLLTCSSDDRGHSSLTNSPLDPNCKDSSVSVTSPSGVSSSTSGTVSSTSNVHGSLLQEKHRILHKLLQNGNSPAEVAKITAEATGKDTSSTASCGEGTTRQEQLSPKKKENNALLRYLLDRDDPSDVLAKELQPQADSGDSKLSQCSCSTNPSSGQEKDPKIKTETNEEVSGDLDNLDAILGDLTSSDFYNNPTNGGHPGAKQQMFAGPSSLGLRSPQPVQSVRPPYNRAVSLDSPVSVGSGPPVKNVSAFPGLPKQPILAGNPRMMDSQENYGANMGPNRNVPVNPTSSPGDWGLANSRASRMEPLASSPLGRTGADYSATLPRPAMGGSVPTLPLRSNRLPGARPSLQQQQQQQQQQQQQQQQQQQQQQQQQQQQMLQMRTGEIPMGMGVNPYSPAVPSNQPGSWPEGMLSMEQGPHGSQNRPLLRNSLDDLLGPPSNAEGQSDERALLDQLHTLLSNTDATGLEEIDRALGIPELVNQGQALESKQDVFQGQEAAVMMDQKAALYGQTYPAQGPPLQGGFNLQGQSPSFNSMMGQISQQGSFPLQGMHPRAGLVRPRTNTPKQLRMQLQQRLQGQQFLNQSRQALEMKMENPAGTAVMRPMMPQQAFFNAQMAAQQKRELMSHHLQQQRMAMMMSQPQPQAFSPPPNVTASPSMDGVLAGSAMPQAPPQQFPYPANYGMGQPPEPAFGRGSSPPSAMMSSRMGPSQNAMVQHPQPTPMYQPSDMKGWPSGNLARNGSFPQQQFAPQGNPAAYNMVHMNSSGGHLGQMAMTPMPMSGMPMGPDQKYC
14-3-3 Bad inh: disrupts binding of bovine 14-3-3 zeta to phospho-Bad peptide; TR-FRET 14-3-3zeta/Dy647-pBad peptide displacement, 1 h; inhibition, % at 21.7 µM; 0.71% of 220,000 active;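 active = inhibition above about 70%, limit read from the data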;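 also: 0% = full 14-3-3 plus peptide FRET controls and 100% = background without 14-3-3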
MsrA act: activators of bovine methionine sulfoxide reductase A; activation, % at 10.6 µM; purified bovine MsrA, absorbance read-out; 0.3% of 360,000 active; AID 602163; in the data active = activation above about 7.5%;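 also: 0% = vehicle and 100% = reference activator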
Active calls of the source: *; nt = not tested or not shown; [ ] = remark or other dose. Sampled rows, rich in hits. Any-hit rate of the full collection: about 1.4%.

SMILES	MsrA inhibitor	p-CIP stab down	14-3-3 Bad inh	MsrA act
C=CCc1ccccc1OCC(O)CNC (stereo not drawn)	0	-19	1	6
COc1ccc(/C=N/Nc2ccccn2)cc1OC	4.6*	3	-4	-5
Cc1cc2c(c(=O)o1)[C@@]1(C(=O)N(C)c3ccccc31)C1=C(CC(C)(C)OC1=O)O2	0	nt	nt	nt
CSc1ccc(/C=N/Nc2cccc(C(=O)O)c2)cc1	nt	8	85*	-10
Cc1ccnc(NS(=O)(=O)c2ccc(NS(=O)(=O)c3cc(Cl)ccc3Cl)cc2)n1	0	-5	nt	-1
COc1cc(/C=C(\C#N)c2nnc(N3CCOCC3)n2-c2ccccc2)ccc1O	4.6*	10	-6	-10
CCCCC1(C)OC(=O)C(=Cc2ccc(-c3ccc(Cl)c(C(=O)O)c3)o2)C(=O)O1 (stereo not drawn)	2	-3	9	-2
Cc1ccc(N2CC(C(=O)N/N=C/c3sccc3C)CC2=O)cc1 (stereo not drawn)	4.6*	-5	2	-2
CC1CCN(C2(O)C(=O)Nc3ccc(Cl)cc32)CC1 (stereo not drawn)	-1	-5	nt	-3
CC1(C)Cc2ccccc2/C(=C/C(=O)N2CCCCCC2)N1	0	6	74*	-4
Cc1[nH]nc2c1C(c1ccccc1)N(Cc1ccccc1)C2=O (stereo not drawn)	0	nt	nt	nt
CC1CCN(C2(O)C(=O)Nc3ccc([N+](=O)[O-])cc32)CC1 (stereo not drawn)	6.6*	-18	-5	-13
Cc1ccc(N2C(=O)c3cccc4c([N+](=O)[O-])ccc(c34)C2=O)c2cccnc12	1	-241	-1	-4
Cc1c(N2C(=O)/C(=C/c3ccccc3)SC2=S)c(=O)n(-c2ccccc2)n1C	4.5*	-12	6	-11
CC(/C=C/c1ccc(C)o1)=C\C(=O)O	2	-4	-14	20*
Nc1[nH]c(C(=O)c2ccccc2)c(-c2cc(F)ccc2Br)c1C(=O)NCCc1c[nH]c2ccccc12	1	nt	nt	nt
COc1ccc(C2CC(=O)C(c3ccc(C(F)(F)F)cc3)=CN2Cc2ccccc2)cc1 (stereo not drawn)	2	nt	nt	nt
COc1ccc(CN=C(C#N)C2=C(O)c3ccccc3C2=O)cc1	2	-4	-4	-7
CCN(CC)CCn1c(NCc2ccccn2)nc2ccccc21	0	-10	77*	-2
COc1cc2c(C)nc(C)c(C#N)c2cc1OC	0	-5	78*	-3
O=C(/C=C/c1ccc2c(c1)OCO2)Nc1nc(-c2ccccc2)cs1	4.8*	-3	7	-3
COC(=O)[C@]12C[C@H](CC(=O)NCCc3ccccc3OC)C(=O)N(Cc3ccccc3)C1=C[C@H](C(C)(C)C)O[C@@H]2C	0	nt	nt	nt
CC(C)C(C(=O)O)N1C(=O)/C(=C/C=C/c2ccco2)SC1=S (stereo not drawn)	nt	-24	71*[fluorescence artefact?]	-4
Nc1ccc(Oc2ccc([N+](=O)[O-])cc2[N+](=O)[O-])cc1	1	5	1	-12
CCn1c(COC(=O)CNC(=O)c2cc(OC)c(OC)c(OC)c2)nc2cc(S(=O)(=O)N(C)C)ccc21	1	nt	nt	-3
SMILES	MsrA inhibitor	p-CIP stab down	14-3-3 Bad inh	MsrA act
Cc1nc2c(c(N3CCOCC3)n1)OCC(=O)N2	0	2	74*	2
Cc1cc(N2CCNC[C@@H]2C)ccc1N1CCN(Cc2ccccc2)[C@@H](C)C1	-1	nt	nt	nt
COc1ccc(-c2nnc3n2-c2ccccc2SC3)cc1OC	0	-16	78*	2
Cc1ccc(OCc2cc(C(=O)NC3CCOC3)no2)cc1C (stereo not drawn)	2	12	nt	-2
Cc1nc(Nc2cccc(F)c2)c2oc3ccccc3c2n1	2	-4	nt	0
COC(=O)c1ccccc1NC(=O)CCS(=O)(=O)c1ccc(Br)cc1	3	-6	81*	0
CC(=O)Oc1cc(C)c(Cl)c2c(OC(C)=O)cc(C(C)=O)c(O)c12	-1	nt	nt	nt
COC(=O)c1ccc2c(c1O)C(=O)c1ccccc1C2=O	0	-7	0	9.3*
N#Cc1c(N)[nH]c(C(=O)c2ccccc2)c1-c1ccc(Br)cc1	1	nt	nt	nt
O=C(N/N=C/c1ccc([N+](=O)[O-])o1)c1cc2ccccc2o1	2	-3	3	0
C[C@H](O)[C@@H]1CN2CCc3c([nH]c4ccccc34)[C@@H]2C[C@@H]1N(C)CC1CCCCC1	-1	nt	nt	nt
COc1ccc2cc(C)c3nnc(SCC(=O)Nc4nc(-c5ccc(F)cc5)cs4)n3c2c1	-1	-7	86*	-3
Cc1cc(NC(=O)Cc2cn(Cc3ccccc3)c3ccccc23)ccc1Oc1cccnc1	2	nt	nt	nt

Compound activity as filed in PubChem.
